CD11b adhes enh – enhancers of CD11b/CD18 adhesion to fibrinogen, primary screen, K562 cells, luminescence | Integrin beta-2 (Homo sapiens) + Integrin alpha-M (Homo sapiens), P05107+P11215 | ATPlite luminescence | activation, % at 10 µM | 93,000 compounds, 0.07% hits;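 active means 10 µM primary screen giving 50% or more activity, confirmed by 40% or more on retest at that dose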
Target sequence (P05107 whole entry, looked up, other chains not shown): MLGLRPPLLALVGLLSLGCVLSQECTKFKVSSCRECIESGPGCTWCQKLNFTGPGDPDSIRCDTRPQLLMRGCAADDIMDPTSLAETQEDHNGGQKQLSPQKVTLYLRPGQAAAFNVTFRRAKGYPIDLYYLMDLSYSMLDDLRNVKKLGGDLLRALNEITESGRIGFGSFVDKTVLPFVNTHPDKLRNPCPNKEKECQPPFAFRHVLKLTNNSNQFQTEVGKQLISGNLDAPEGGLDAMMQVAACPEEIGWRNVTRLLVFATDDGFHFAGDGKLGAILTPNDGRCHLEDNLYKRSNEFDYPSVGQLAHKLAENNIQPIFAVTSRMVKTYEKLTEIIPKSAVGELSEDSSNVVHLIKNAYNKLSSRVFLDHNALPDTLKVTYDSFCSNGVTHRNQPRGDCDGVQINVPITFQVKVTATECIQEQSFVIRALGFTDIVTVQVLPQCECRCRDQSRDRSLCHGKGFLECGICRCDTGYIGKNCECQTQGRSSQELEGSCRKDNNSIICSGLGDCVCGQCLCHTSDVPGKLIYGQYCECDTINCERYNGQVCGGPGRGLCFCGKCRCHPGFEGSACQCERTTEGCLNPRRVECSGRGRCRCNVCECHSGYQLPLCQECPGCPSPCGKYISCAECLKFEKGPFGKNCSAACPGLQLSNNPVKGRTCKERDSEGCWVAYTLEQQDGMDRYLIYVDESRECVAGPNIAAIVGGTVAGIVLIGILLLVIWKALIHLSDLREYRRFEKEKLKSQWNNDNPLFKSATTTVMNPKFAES
MRP1 act – H69AR viability gain despite doxorubicin, primary screen, MRP-1 activator project, H69AR cells, CellTiter-Glo; AID 799, 2007; viability increase, % at 10 µM; 140,000 compounds, 0.61% hits; viability rescue;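 active means viability gain under doxorubicin at or above a set limit, the compound median plus 3 SD, cut at about 4.7% in these data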;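 further: MRP-1 overexpressing cells given doxorubicin 25 µM after compound pretreatment; 18-22 h compound pretreatment then 72 h with doxorubicin before readout; 0% = doxorubicin-only wells and 100% = vehicle-treated cells without doxorubicin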
Mac1 fbg inh – inhibitors of CD11b/CD18 adhesion to fibrinogen, primary screen, K562 cells, luminescence; Integrin beta-2 (Homo sapiens) + Integrin alpha-M (Homo sapiens), P05107+P11215; ATPlite luminescence; Mn2+ added to activate the integrin; 93,000 compounds, 0.54% hits; inhibition, % at 10 µM;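 active means primary inhibition of 50% or more at 10 µM, then 40% or more on retest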
Phagocytosis inh – inhibitors of macrophage phagocytosis, primary screen, imaging, J774A.1 cells, IgG beads; J774A.1 macrophage IgG-bead phagocytosis; inhibition, % at 5 µM; 110,000 compounds, 0.07% hits; AID 1029, 2008;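 active means inhibition above the mean of the plate negative controls plus 5 SD, cut at about 13% in these data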;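 further: phagocytic index as fraction of beads internalized from green versus red external bead signal; plate controls were DMSO negative control for no effect and cytochalasin-D positive control for full effect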
MRP resist rev – reversal of MRP1-mediated doxorubicin resistance, primary screen, H69AR cells, doxorubicin co-treatment. H69AR cells + 2 uM doxorubicin, CellTiter-Glo, 72 h. differential viability (reversal), % at 10 µM. 85,000 compounds, 0.04% hits. AID 602, 2007;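 active means viability drop by adding the cancer drug above about 55%, with treated viability meeting a 40% cutoff, limit read from the data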;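 further: viability without doxorubicin minus viability with 2 µM doxorubicin for each compound; larger differential means the compound sensitizes cells more to doxorubicin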
FAK inh – FAK kinase inhibitors, primary screen, biochemical; 97,000 compounds, 0.84% hits; inhibition, %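 (tested at 7 µM)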; biochemical FAK kinase activity assay; in the data active means inhibition above about 19%;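 further: 0% = DMSO and 100% = reference compound high control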
Numbers without * were called inactive; [ ] = another dose, or the depositor's remark. Hits are enriched below; roughly 1.5% of the tested compounds scored in any of these assays.

For COc1cc(C2Nc3cccc4cccc(c34)N2)cc(OC)c1O the results were MRP1 act 6.5*, MRP resist rev -22 and FAK inh 5.
Screening N#Cc1cc(C#N)c(N2CCN(c3ccccn3)CC2)nc1N returned MRP1 act 2 and FAK inh -2.
Screening CCCC(=O)Nc1nc2ccc(OC)cc2s1 returned CD11b adhes enh -4, MRP1 act 1, Mac1 fbg inh 18, Phagocytosis inh 2 and MRP resist rev 23.
`COc1ccc(CCc2nc(-c3ccc(-n4cccc4)cc3)no2)cc1` gave CD11b adhes enh 12, MRP1 act 1, Mac1 fbg inh 62*, Phagocytosis inh 0, MRP resist rev -10 and FAK inh 6.
CCCCCCc1cc2cc(-c3nnc(-c4ccccc4OC)o3)c(=O)oc2cc1O was read as CD11b adhes enh 2, MRP1 act -3, Mac1 fbg inh 87, Phagocytosis inh -1, MRP resist rev 0 and FAK inh 2.
`CCC1(C)Cc2c(sc3nnn(CC(=O)Nc4ccccc4)c(=O)c23)CO1` (centres undefined) gave CD11b adhes enh 0, MRP1 act 5.0*, Mac1 fbg inh -10, Phagocytosis inh -1 and FAK inh -1.
`N#Cc1nc(COc2ccc(Cl)cc2)oc1N1CCN(Cc2ccccc2)CC1` gave CD11b adhes enh -5, MRP1 act 4.8*, Mac1 fbg inh 5, Phagocytosis inh -2 and FAK inh 1.
COc1ccc(NC(=O)CC2C(=O)N(c3ccc(F)cc3)C(=S)N2NC(=O)c2ccccc2)cc1 (centres undefined) was read as MRP1 act 6.4* and Phagocytosis inh -8.
`CC1=C(C(=O)Nc2ccccc2C)C(c2ccc(C)o2)N2C(=O)CSC2=N1` (centres undefined) gave CD11b adhes enh 4, MRP1 act 7.3*, Mac1 fbg inh -7, Phagocytosis inh -1, MRP resist rev 3 and FAK inh -1.
`Cc1nccc(-c2ccc(-n3cnc4ccccc43)cc2)n1` gave CD11b adhes enh -4, MRP1 act -2, Mac1 fbg inh -2, Phagocytosis inh 0, MRP resist rev 1 and FAK inh -2.
Screening Cc1nn(C(CC(=O)O)C(=O)O)c(C)c1Br (centres undefined) returned MRP1 act -2, MRP resist rev 6 and FAK inh 0.
`Cc1ccc(CNC(=O)Cn2c([N+](=O)[O-])cnc2C)cc1` gave CD11b adhes enh -4, MRP1 act 0, Mac1 fbg inh -34, Phagocytosis inh 0 and FAK inh 3.
Screening CCCOc1ccc(CSc2ncn[nH]2)cc1 returned CD11b adhes enh 0, MRP1 act 7.4*, Mac1 fbg inh -2, Phagocytosis inh -1, MRP resist rev 14 and FAK inh 0.
`Cc1ccc(-c2nc(N)c3c(-c4ccc(C)cc4)nn(C(C)(C)C)c3n2)cc1` gave CD11b adhes enh -1, MRP1 act 2, Mac1 fbg inh -43, Phagocytosis inh -1 and FAK inh 9.
Screening COC(=O)C(CC(C)C)NC(=O)CSc1nc(-c2ccccc2)c(C#N)c(=O)[nH]1 (centres undefined) returned CD11b adhes enh 2, MRP1 act 11*, Mac1 fbg inh -19, Phagocytosis inh 10, MRP resist rev -13 and FAK inh -6.
Cc1cc(C)cc(OC(=O)N2CCOCC2)c1 was read as CD11b adhes enh 2, MRP1 act -1, Mac1 fbg inh -10, Phagocytosis inh 1, MRP resist rev 11 and FAK inh -2.
`O=S(=O)(Nc1nc2ccccc2nc1Nc1ccc2c(c1)OCCO2)c1cccs1` gave CD11b adhes enh -3, MRP1 act 1, Mac1 fbg inh 90*, Phagocytosis inh 0 and MRP resist rev 3.
`COc1cccc(OC)c1OCC(C)CNCC1CCCO1` (centres undefined) gave CD11b adhes enh -4, MRP1 act -1, Mac1 fbg inh 5, MRP resist rev -3 and FAK inh 0.
Cc1cccc(-c2nnc3n2N=C(c2ccccc2Br)CS3)c1 was read as CD11b adhes enh -2, MRP1 act -1, Mac1 fbg inh -12, Phagocytosis inh -2, MRP resist rev -18 and FAK inh 3.
O=C(Nc1ccc(Cl)cc1C(F)(F)F)C(Sc1nnc(-c2cccs2)o1)c1ccccc1 (centres undefined) was read as CD11b adhes enh 18, MRP1 act -3, Mac1 fbg inh 23 and Phagocytosis inh -4.
For CC(/C=C1\SC(=S)N(NC(=O)c2ccc(O)cc2)C1=O)=C\c1ccccc1 the results were MRP1 act 7.9* and Phagocytosis inh 5.
`CCOC(=O)COc1ccc(/C=C2/SC(=Nc3ccccc3)N(Cc3cccnc3)C2=O)cc1OC` gave CD11b adhes enh -1, MRP1 act -2, Mac1 fbg inh 4 and FAK inh 0.
O=C(CCNC(=O)c1ccccc1Cl)Nc1nc(-c2ccccc2Cl)cs1 was read as MRP1 act 0 and Phagocytosis inh -3.
O=C(Cc1ccccc1)N1CCCC1c1ccccc1 (centres undefined) was read as CD11b adhes enh -4, MRP1 act 0, Mac1 fbg inh 4, Phagocytosis inh -1, MRP resist rev 12 and FAK inh 1.
For CC(Sc1nc2ccccc2s1)C(=O)Nc1nnc(C(C)C)s1 (centres undefined) the results were CD11b adhes enh 0, MRP1 act -1, Mac1 fbg inh 17, Phagocytosis inh 1, MRP resist rev -2 and FAK inh 1.
For CC(C)CNC(=O)c1c(N)n(/N=C/c2ccccn2)c2nc3ccccc3nc12 the results were CD11b adhes enh 124, MRP1 act 5.1*, Mac1 fbg inh -26, Phagocytosis inh -5, MRP resist rev 35 and FAK inh 2.
Cc1ccc(C=Nc2ccc(N(C)C)cc2)o1 was read as CD11b adhes enh -1, MRP1 act -2, Mac1 fbg inh 0, Phagocytosis inh -1, MRP resist rev 65* and FAK inh 7.
Screening CN(C)CCCCNCCCNC(=O)/C=N\O returned CD11b adhes enh 1, MRP1 act 1, Mac1 fbg inh -11, Phagocytosis inh 54*[artifact], MRP resist rev 3 and FAK inh -1.
`Cc1nn(Cc2ccc(Cl)cc2Cl)c(C)c1NC(=O)c1ccc(COc2cc(Cl)ccc2Cl)o1` gave MRP1 act 5.6* and FAK inh -4.
